In the supplement of paper PMC6555819:

What was measured:
Assay in all cases: PBM binding z-score (relative to random genomic background probes); higher = stronger binding; sequences stand for … in GC…GCGATTGACAGCGTAGAATGAAGG
[1] = test system: FXR:RXRa (NR concentration 270 nM, RXRa partner concentration 90 nM)
Procedure, shortened: (§1)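 For binding z-scores, the reference was random background probes on custom Agilent 4×180K protein-binding microarrays. These arrays were incubated 1 h with ligand-free nuclear receptor dimers in PBS pH 7.4, 2% milk, 0.02% Triton X-100, 1 mM DTT, 0.2 mg/mL BSA and 0.4 mg/ml salmon testes DNA. Fluorescence was scanned after antibody detection of each partner (one per run) and regression-normalized.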

[2] = test system: LXRa:RXRa (NR concentration 270 nM, RXRa partner concentration 90 nM)
Procedure, shortened: as §1

[3] = test system: LXRa homodimer (NR concentration 270 nM)
Procedure, shortened: as §1

[4] = test system: LXRb:RXRa (NR concentration 270 nM, RXRa partner concentration 90 nM)
Procedure, shortened: as §1

[5] = test system: LXRb homodimer (NR concentration 270 nM)
Procedure, shortened: as §1

[6] = test system: PPARa:RXRa (NR concentration 270 nM, RXRa partner concentration 90 nM)
Procedure, shortened: as §1

[7] = test system: PPARg:RXRa (NR concentration 180 nM, RXRa partner concentration 90 nM)
Procedure, shortened: as §1

[8] = test system: PPARg:RXRa 270nM:90nM, anti-RXR (NR concentration 270 nM, RXRa partner concentration 90 nM)
Procedure, shortened: as §1

[9] = test system: PPARg:RXRa 30nM:10nM, anti-RXR (NR concentration 30 nM, RXRa partner concentration 10 nM)
Procedure, shortened: as §1

[10] = test system: PPARg:RXRa 90nM:30nM, anti-RXR (NR concentration 90 nM, RXRa partner concentration 30 nM)
Procedure, shortened: as §1

Sequence | PBM binding z-score [1] | PBM binding z-score [2] | PBM binding z-score [3] | PBM binding z-score [4] | PBM binding z-score [5] | PBM binding z-score [6] | PBM binding z-score [7] | PBM binding z-score [8] | PBM binding z-score [9] | PBM binding z-score [10]
AGAACGAGGGCAATGAGTTGTTAGCACGGGTGGC | 0.161 | 0.00811 | -0.446 | -0.26 | -1.01 | 1.23 | 1.18 | 0.817 | 0.096 | 0.514
ATATGTAGGTTATGGGGTCATTCAGTTTGCGCAT | 5.54 | 5.12 | 3.61 | 5.55 | 2.36 | 5.91 | 8.65 | 7.03 | 5.67 | 7.31
AGAATGAGGTTACCAAAGAACAGGGAAACGCTTG | 1.88 | 5.18 | -0.214 | 2.35 | -0.334 | 3.32 | 2.51 | 2.41 | 1.03 | 1.71
TCGAGTAGGTTACCAATGGAGCATTCAGCTTTCT | -0.291 | 0.37 | -0.758 | -0.00248 | -1.32 | 0.92 | 0.264 | 1.16 | 1.33 | 1.08
ATCTCTAGGTAAATTTCAGTGAAAGATCGATAGA | 0.175 | 0.31 | 0.359 | 0.199 | 0.934 | 0.102 | 0.408 | 0.671 | 0.581 | 0.833
TCTATTAGTTGATTAGGGCAACCGGAACAGCGGA | 0.61 | 0.628 | 0.183 | 0.539 | 0.503 | 0.953 | 0.188 | 1.84 | 3.7 | 2.79
ACTATTAGTTGACTTTGGGCAACCGATACGACGC | 0.0915 | 0.0714 | 0.0306 | 0.155 | 0.67 | -0.00502 | 0.965 | 0.394 | 0.326 | 0.537
CCTACTAGTTGACCATAAGGGCAACCGAAGCTCG | 0.832 | 0.281 | 0.276 | 0.306 | 0.518 | 0.516 | 0.418 | 0.311 | -0.164 | 0.0805
CGTCCAAGGTCAGCAGGTAAGTGAAAGCGACGTG | 5.48 | 3.22 | -0.131 | 2.36 | -0.25 | 4.3 | 3 | 3.31 | 0.585 | 2.28
ATATGTAGGTTATCGGGTCAATCAGTTTGCGCAT | 3.33 | 3.31 | 1.36 | 2.99 | 1.1 | 4.99 | 7.6 | 6.41 | 3.84 | 5.93
ACTATTAGTTGAGACGAGGGCAACCGGTAGGTTG | 0.623 | 0.318 | 0.134 | 0.06 | -0.0535 | 0.319 | 0.685 | -0.0601 | -0.0682 | 0.00323
GATACAGGGTCAGCTGGAGGCCAGAGTATGGAAA | 5.07 | 2.76 | -0.49 | 2.38 | -0.887 | 4.47 | 3.91 | 3.62 | 1.24 | 2.49
CCAGACAGGTGAAAGGTAACACAGTCTGGTACGC | 0.883 | 0.799 | -0.29 | 0.919 | -0.313 | 3.54 | 5.85 | 6.13 | 4.72 | 6.42
CAAACTAGGTCACAGAGTTCAAAGTCCGTGCGTA | 6.27 | 6.12 | 7.46 | 4.98 | 0.834 | 6.05 | 9.65 | 7.78 | 6.58 | 8.06
CATACAGGGCCAGCTAGGCCAGAGTAGGGACGGC | -0.56 | -0.822 | -0.918 | -1.15 | -0.413 | -0.817 | 0.311 | -0.829 | -0.392 | -1
TCTCGGAGGACACGAAAGGACAGAGCTCGACATC | 0.793 | 0.0695 | -0.281 | -0.358 | -0.815 | -0.148 | 0.542 | 0.751 | 1.85 | 1.34
GATACAGGGTCAAGGCCAGAGCACGCGTATTGAT | 6.68 | 4.17 | 0.0226 | 3.67 | -0.301 | 5.48 | 5.84 | 5.3 | 2.03 | 4.13
ATCTGTAGGTAAAGTTCAGTGAAAGATCGATAGA | 0.691 | 1.44 | 1.19 | 1.01 | 0.396 | 2.28 | 3.37 | 4.2 | 2.41 | 3.78
ACTAGCAGCCCAAGGGTCACTCAAGATTAGTCCG | 2.27 | 2.63 | 0.353 | 2.75 | -0.34 | 3.14 | 2.69 | 3.61 | 1.43 | 3.21
ACTAGCAGGCCAAGTTTGGGTCACACAAACAAAG | 0.341 | 0.408 | -0.252 | 1.17 | -0.354 | 1.85 | 0.563 | 0.793 | -0.154 | 0.0156
GGAAAGAGGGCATTCGAGTTGATAGCATGGCGAT | 1.74 | 2.82 | 0.148 | 1.13 | 0.213 | 1.92 | 0.905 | 1.19 | 0.366 | 0.958
ACTAGCAGGCCAATGGTCACTCAAGATTAGTCCG | -0.525 | -0.42 | -0.46 | -0.417 | -0.678 | 0.789 | 2.17 | 3.26 | 0.959 | 2.79
CTGCCAAGGTGAACAAGGTCGTTGATTACTATTC | 0.873 | 0.86 | -0.343 | 1.15 | -0.569 | 2.25 | 0.839 | 1.1 | -0.107 | 0.638
ATCTCTTGGTAACCAAGTTCAGTGAATGCCGAAC | 0.478 | 1.31 | 0.59 | 1.22 | 0.681 | 0.472 | 0.0645 | 0.369 | -0.134 | 0.145
CCTTACGGGTCACTGACAGGTTATAGAATTTGGA | 5.11 | 4.02 | 0.265 | 3.45 | 0.0176 | 4.89 | 4.24 | 4.49 | 1.75 | 3.35
